Laboratory results reported in PubChem BioAssay (NCATS).
Records with an inconclusive call do not appear. Calls of active or inactive are those of the source. Unless noted, calls follow the shape of the full dose curve.

Legend:
[1] = qHTS Assay for Lipid Storage Modulators (AID 1519); conditions: Drosophila S3 cells, BODIPY lipid droplet/cell ratio, laser cytometry, cells loaded with oleic acid; for activity change, negative = inhibition: at 57.5 µM (top of the series); as to activity change, negative = inhibition: % is scaled to controls: 0 for no effect and ±100 for the full control effect
Summary of the method: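 Cells seeded at 5,000 per well were treated with compounds over a concentration series and loaded with oleic acid (400 uM, as added). Lipid droplet fluorescence (488 nm excitation, 500-530 nm channel) was read by laser-scanning cytometry and normalized to 20 uM Triacsin C.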

[2] = qHTS drug screen for cell cycle checkpoint inhibitors in PARPi-resistant BRCA-mutant ovarian cancer cell lines. (AID 1963452); conditions: PEO1/OlaR viability, CellTiter-Glo luminescence, 96 h, stronger effect = lower value
Summary of the method: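 PEO1, PEO4 and PEO1/OlaR ovarian cancer cells, 600 per well, exposed 96 h at 37C to a dilution series. Viability read by CellTiter-Glo luminescence, normalized to DMSO and empty wells; activity summarized as Z-AUC.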

[3] = Validation of Assay for Modulators of Lamin A Splicing (AID 1459; active = well fitted curve in the direction sought with a large enough effect in the signal ratio; the % refers to the signal ratio;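 also: cells exposed to compound for two days before reading; 0% is about no effect; ratio rise marks activators and ratio drop marks inhibitors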)
Summary of the method: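 S3 HeLa cells stably expressing a lamin A-EGFP splicing minigene and DsRed2 were seeded at 600 cells/well in Opti-MEM with 2% FBS, pin-dosed, and incubated 48 hrs at 37 °C, 5% CO2. Laser-scanning cytometry (488 nm) gave GFP/RFP total intensity ratio.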

[4] = biological target: ATP-dependent DNA helicase Q1 (Homo sapiens) (UniProt P46063); assay: qHTS Validation Assay for Inhibitors of RecQ-Like Dna Helicase 1 (RECQ1) (AID 2353; active = well fitted curve in the direction sought with a large enough effect; an effect the other way counts as inactive or inconclusive;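 also: plate controls were DMSO vehicle for no effect and enzyme-free control for full effect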)
Summary of the method: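 50 nM RECQ1T1 preincubated 15 min with compound in Tris pH 8.0 buffer with MgCl2, DTT, Tween-20 and 2.5 ug/ml poly(dI-dC); started with 200 nM TAMRA/BHQ-2 forked duplex and 2 mM ATP. Unwinding read as fluorescence (525/598 nm), two reads 2 h apart.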

[5] = biological target: Galactokinase (Homo sapiens) (UniProt P51570); assay: qHTS Validation Assay for Inhibitors of Human Galactokinase (GALK) (AID 493189; active = well fitted curve in the direction sought with a large enough effect; an effect the other way counts as inactive or inconclusive; also: 0% is about no effect)
Summary of the method: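 GALK (5 nM) with 35 uM ATP and 100 uM galactose in HEPES pH8.0, MgCl2, NaCl, DTT, BSA; 1 h at room temperature. Residual ATP read by Kinase-Glo Plus luminescence after 10 min.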

[6] = measured here: cell count channel max response
[7] = measured here: lipid channel max response
[8] = measured here: PEO1 parental Z-AUC

Sequence of Galactokinase (Homo sapiens) (P51570 whole entry, looked up): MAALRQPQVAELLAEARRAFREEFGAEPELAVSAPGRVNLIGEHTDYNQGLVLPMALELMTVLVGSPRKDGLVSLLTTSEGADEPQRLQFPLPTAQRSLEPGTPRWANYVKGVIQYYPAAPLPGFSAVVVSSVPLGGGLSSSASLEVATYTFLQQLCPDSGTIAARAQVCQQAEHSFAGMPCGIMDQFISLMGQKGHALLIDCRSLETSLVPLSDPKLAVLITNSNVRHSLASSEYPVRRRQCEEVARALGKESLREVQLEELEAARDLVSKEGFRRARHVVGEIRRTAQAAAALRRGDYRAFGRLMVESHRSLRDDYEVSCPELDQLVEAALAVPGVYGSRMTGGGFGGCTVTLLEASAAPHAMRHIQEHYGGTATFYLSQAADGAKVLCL
Sequence of ATP-dependent DNA helicase Q1 (Homo sapiens) (P46063 whole entry, looked up): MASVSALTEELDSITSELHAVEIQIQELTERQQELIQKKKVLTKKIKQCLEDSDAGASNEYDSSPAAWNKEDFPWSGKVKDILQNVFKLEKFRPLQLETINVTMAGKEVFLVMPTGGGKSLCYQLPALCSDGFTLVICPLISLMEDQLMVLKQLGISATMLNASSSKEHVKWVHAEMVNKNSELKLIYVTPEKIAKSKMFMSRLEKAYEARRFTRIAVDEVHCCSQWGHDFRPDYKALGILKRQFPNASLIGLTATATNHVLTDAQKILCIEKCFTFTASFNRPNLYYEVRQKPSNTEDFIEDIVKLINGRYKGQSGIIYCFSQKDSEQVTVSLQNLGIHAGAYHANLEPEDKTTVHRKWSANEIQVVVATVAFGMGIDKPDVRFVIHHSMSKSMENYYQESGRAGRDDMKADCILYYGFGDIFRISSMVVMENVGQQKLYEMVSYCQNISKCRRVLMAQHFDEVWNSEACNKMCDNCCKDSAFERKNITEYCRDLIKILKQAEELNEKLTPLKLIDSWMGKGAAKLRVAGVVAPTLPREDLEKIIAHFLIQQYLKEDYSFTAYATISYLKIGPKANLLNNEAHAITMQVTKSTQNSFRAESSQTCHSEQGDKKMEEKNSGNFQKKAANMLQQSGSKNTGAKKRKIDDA

O=C1CC(c2ccc(O)cc2)Oc2cc(O)cc(O)c21 (stereo not given)
activity change, negative = inhibition [1]: 9.01% (inactive) | max response [1, 6]: -5.6% | max response [1, 7]: 4.14%

CC(=O)O[C@@]12CO[C@@H]1C[C@H](O)[C@@]1(C)C(=O)[C@H](O)C3=C(C)[C@@H](O)C[C@@](O)([C@@H](OC(=O)c4ccccc4)[C@H]21)C3(C)C
Z-AUC [2]: 1.05 (inactive) | Z-AUC [2, 8]: 0.322 | Z-AUC ([2]; measured here: PEO4 Z-AUC): 0.492

Cc1c(N)nc([C@H](CC(N)=O)NC[C@@H](N)C(N)=O)nc1C(=O)N[C@H](C(=O)N[C@@H](C)[C@H](O)[C@@H](C)C(=O)N[C@@H](C(=O)NCCc1nc(-c2nc(C(=O)NCCC[S+](C)C)cs2)cs1)[C@@H](C)O)C(O[C@H]1O[C@H](CO)[C@H](O)[C@@H](O)[C@H]1O[C@H]1O[C@H](CO)[C@@H](O)[C@H](OC(N)=O)[C@@H]1O)c1cnc[nH]1 (stereo not given in full)
Z-AUC [2]: -0.673 (inactive) | Z-AUC [2, 8]: -1.76 | Z-AUC ([2]; measured here: PEO4 Z-AUC): 0.233

COC12C(COC(N)=O)C3=C(C(=O)C(C)=C(N)C3=O)N1CC1C2N1C (stereo not given)
Z-AUC [2]: -0.24 (inactive) | Z-AUC [2, 8]: 0.0826 | Z-AUC ([2]; measured here: PEO4 Z-AUC): -0.134

CC(C)(NC(=O)O[C@@H]1CN2CCC1CC2)c1csc(-c2ccc(F)cc2)n1
Z-AUC [2]: 1.16 (inactive) | Z-AUC [2, 8]: 0.982 | Z-AUC ([2]; measured here: PEO4 Z-AUC): 1.29

O=C(CBr)N1CC([N+](=O)[O-])([N+](=O)[O-])C1
Z-AUC [2]: 1.13 (inactive) | Z-AUC [2, 8]: 0.0375 | Z-AUC ([2]; measured here: PEO4 Z-AUC): 1

C[C@@H](C1CC[C@@]2(O)C3=CC(=O)[C@@H]4C[C@@H](O)[C@@H](O)C[C@]4(C)[C@H]3CC[C@]12C)[C@H](O)CCC(C)(C)O (stereo not given in full)
Z-AUC [2]: 0.596 (inactive) | Z-AUC [2, 8]: 0.976 | Z-AUC ([2]; measured here: PEO4 Z-AUC): 1.02

CC(C)[C@]12O[C@H]1[C@@H]1O[C@@]13[C@@]1(C)CCC4=C(COC4=O)[C@@H]1C[C@@H]1O[C@@]13C2=O
Z-AUC [2]: -1.63 (inactive) | Z-AUC [2, 8]: -0.566 | Z-AUC ([2]; measured here: PEO4 Z-AUC): -1.17

CC(=O)OC[C@H]1O[C@@H]([S-])[C@H](OC(C)=O)[C@@H](OC(C)=O)[C@@H]1OC(C)=O.CC[PH+](CC)CC.[Au]
Z-AUC [2]: -0.477 (inactive) | Z-AUC [2, 8]: -0.483 | Z-AUC ([2]; measured here: PEO4 Z-AUC): -0.599

C/C=C(\C)C(=O)N[C@@H](c1ccccc1)[C@@H](O)C(=O)O[C@H]1C[C@@]2(O)[C@@H](OC(=O)c3ccccc3)[C@@H]3[C@]4(OC(C)=O)CO[C@@H]4C[C@H](O)[C@@]3(C)C(=O)[C@H](OC(C)=O)C(=C1C)C2(C)C
Z-AUC [2]: -2.81 (inactive) | Z-AUC [2, 8]: -2.97 | Z-AUC ([2]; measured here: PEO4 Z-AUC): -3.26

C=C(C)[C@@H]1CCC(C)=C[C@H]1c1c(O)cc(CCCCC)cc1O
Z-AUC [2]: -0.487 (inactive) | Z-AUC [2, 8]: 0.125 | Z-AUC ([2]; measured here: PEO4 Z-AUC): 0.904

C[C@@]12OC(=O)[C@]1([C@@H](O)[C@@H]1C=CCCC1)NC(=O)[C@@H]2CCCl
Z-AUC [2]: -0.972 (inactive) | Z-AUC [2, 8]: -1.61 | Z-AUC ([2]; measured here: PEO4 Z-AUC): -1.64

CN1C(=O)[C@@H](NC(=O)[C@H](CCC(F)(F)F)[C@H](CCC(F)(F)F)C(N)=O)N=C(c2ccccc2)c2ccccc21
Z-AUC [2]: -0.603 (inactive) | Z-AUC [2, 8]: 0.158 | Z-AUC ([2]; measured here: PEO4 Z-AUC): -0.105

CC(C)(O)/C=C\C(=O)[C@](C)(O)[C@H]1[C@H](O)C[C@]2(C)[C@@H]3CC=C4[C@@H](C=C(O)C(=O)C4(C)C)[C@]3(C)C(=O)C[C@@]12C
Z-AUC [2]: -2.52 (inactive) | Z-AUC [2, 8]: -1.67 | Z-AUC ([2]; measured here: PEO4 Z-AUC): -2.46

CO[C@H]1CCC(O[C@H]2C[C@H]([C@]3(C)CC[C@]4(C[C@H](O)[C@@H](C)[C@@H]([C@@H](C)/C=C(\C)C(=O)[C@H](C)C[C@H](C)C(=O)O)O4)O3)O[C@]3(O[C@@H]([C@H]4O[C@@](O)(CO)[C@H](C)C[C@@H]4C)C[C@@H]3C)[C@@H]2C)O[C@@H]1C (stereo not given in full)
Z-AUC [2]: -1.49 (inactive) | Z-AUC [2, 8]: -1.68 | Z-AUC ([2]; measured here: PEO4 Z-AUC): -1.99

Cn1c(COP(=O)(NCCBr)NCCBr)cnc1[N+](=O)[O-]
Z-AUC [2]: 0.865 (inactive) | Z-AUC [2, 8]: 0.833 | Z-AUC ([2]; measured here: PEO4 Z-AUC): 1.09

O=C(O)CNC(=O)C1C(=O)N(C2CCCCC2)C(=O)N(C2CCCCC2)C1=O
Z-AUC [2]: 0.43 (inactive) | Z-AUC [2, 8]: 0.47 | Z-AUC ([2]; measured here: PEO4 Z-AUC): 0.437

C[C@]12COC(=O)C[C@@H]1CC[C@@H]1[C@@H]2CC[C@@]2(C)[C@H]1CC[C@]2(C)O
Z-AUC [2]: 0.596 (inactive) | Z-AUC [2, 8]: 0.611 | Z-AUC ([2]; measured here: PEO4 Z-AUC): 0.327

C[C@@H]1CC[C@@]2(OC1)O[C@H]1C[C@H]3[C@@H]4CC=C5C[C@@H](O[C@@H]6O[C@H](CO)[C@@H](O[C@@H]7O[C@@H](C)[C@H](O)[C@@H](O)[C@H]7O)[C@H](O)[C@H]6O[C@@H]6O[C@@H](C)[C@H](O)[C@@H](O)[C@H]6O)CC[C@]5(C)[C@H]4CC[C@]3(C)[C@H]1[C@@H]2C
Z-AUC [2]: 0.183 (inactive) | Z-AUC [2, 8]: -0.31 | Z-AUC ([2]; measured here: PEO4 Z-AUC): -0.496

COC[C@H]1OC(=O)c2coc3c2[C@@]1(C)C1=C(C3=O)[C@@H]2CC[C@H](O)[C@@]2(C)C[C@H]1OC(C)=O
Z-AUC [2]: 0.029 (inactive) | Z-AUC [2, 8]: -0.102 | Z-AUC ([2]; measured here: PEO4 Z-AUC): 0.779

CCCN1CCC[C@@H](c2cccc(C#N)c2)C1
outcome [3]: inactive | outcome [4]: inactive | outcome [5]: inactive

N#CC(=Cc1ccc(O)c(O)c1)C(N)=S
outcome [3]: inactive | outcome [4]: inactive | outcome [5]: inactive

NNCc1cccc(O)c1
outcome [3]: inactive | outcome [4]: inactive | outcome [5]: inactive

NC(Cn1ccc(=O)[nH]c1=O)C(=O)O (stereo not given)
outcome [3]: inactive | activity change, negative = inhibition [1]: -1.49% (inactive) | max response [1, 6]: -18.2% | max response [1, 7]: -23.6% | outcome [4]: inactive | outcome [5]: inactive
